Consider 15 compounds from PubChem BioAssay (NCI).

Molecules are shown by their SMILES. The panel holds about 83,000 compounds, 20% with a hit somewhere; the sample as a whole holds those more often.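 Single-dose data. Exposure time 48 hours. Values below 10 considered active.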 Values without a mark were called inactive. The source made the active and inactive calls.

Holding throughout (assay): NCI-60 one-dose screen, 48 h (100 = growth as untreated, 0 = no growth, -100 = all killed)
Settings in all cases: 10 µM unless noted

For test [1], the system named is DU-145 prostate.
In test [2] the test system is MALME-3M melanoma.
For test [3], the system named is MDA-MB-231 breast.
In test [4] the test system is RXF 393 renal.
The subject of test [5] is SF-268 CNS.
Test [6] relates to SF-295 CNS.
In test [7] the test system is SF-539 CNS.
Test [8] deals with UACC-257 melanoma.
The test system of test [9] is M14 melanoma.
Test [10] relates to HCT-15 colon.
The subject of test [11] is HT29 colon.
In test [12] the test system is SNB-75 CNS.
Test [13] relates to SNB-19 CNS.
Test [14] relates to PC-3 prostate.
Test [15] relates to LOX IMVI melanoma.
In test [16] the test system is U251 CNS.
The subject of test [17] is UACC-62 melanoma.
Test [18] deals with SK-MEL-28 melanoma.
Test [19] deals with SK-MEL-5 melanoma.

As for `O=C1c2c(O)cc(O)cc2-c2c(-c3ccc(O)cc3)oc3cc(O)cc1c23`, the growth in [1] was 40.9%; in test [2] it was 54.7%; in test [3], 66.8%; in test [4] it was 62.1%; in [5], 50.7%; in [6], 29.1%. For the same compound, the growth in [7] is 25.2%; in test [8], 67.5%; in test [9], 46.1%; in test [10] it was 57.5%; in test [11], 88.8%; in [12], 26.4%. The figures for the growth in [13], in test [14] and in [15] were 44.8%, 50.5% and 17.9%, respectively.
In the case of `CC(=O)c1cc2c(N)c(C(=O)Nc3ccccc3)sc2nc1C`, the growth was 75.5% in test [1]; 89.2% in test [2]; 85.1% in test [3]; 85.1% in test [4]; 93.1% in [5]; 64.2% in [6]. Also, the growth in [7] was 72.5%; in test [8] it was 68.4%; in test [9] it was 43.5%; in [10], 60.3%; in test [11] it was 67.3%; in test [12], 66.8%. The growth in test [16] is 73.5%; in [14], 81%; in [17], 31.5%; in test [15], 85.4%; in test [18], 78.4%.
For `Cc1cc2nc3[nH]c4ccccc4c3nc2cc1C`, the growth is 79.4% in test [1]; 76.6% in test [2]; 64.4% in test [3]; 74.6% in test [5]; 102% in test [6]; 70.7% in test [7]. Further, the growth in test [9] was 101%; in test [10], 80.3%; in [11], 95.1%; in test [12] it was 51.2%; in test [13], 89.7%; in test [16], 58.1%. Also, the growth was 88.9% in test [19], 90.3% in test [17], 64.1% in test [15] and 90% in [18].
Regarding `CN(C)C(=S)N=Nc1c(O)[nH]c2ccccc12`, the growth is 31.6% in test [1]; 30.8% in test [2]; 49.1% in test [3]; 14.6% in test [5]; 17.5% in test [6]; 9.37% (active) in test [7]. The growth was -6.4% (active) in [9]; 31.7% in test [10]; 28.7% in test [11]; 48.4% in test [12]; 18.3% in test [13]; 17% in test [16]. Moreover, the growth in [19] is 4.77% (active); in [17] it was -16.9% (active); in test [15], 14%; in test [18] it was 37.5%.
Take `NC(CSC(c1ccccc1)(c1ccccc1)c1ccc(Cl)cc1)C(=O)O` (stereo not drawn): the growth was -49.7% (active) in test [1]; 22.6% in test [2]; -32.8% (active) in [3]; 16.2% in [5]; 13.8% in test [6]; -12.3% (active) in test [7]. Besides, the growth in [9] is -24.2% (active); in [10], 19.3%; in [11], 2.26% (active); in [12], 20.9%; in test [16] it was 12.2%; in [19] it was 10.6%. Further, the growth was 7.9% (active) in [17], 36% in [15] and 33.4% in test [18].
On to `c1ccc2[nH]c(-c3ccc(Nc4nc(N5CCCC5)nc5[nH]ncc45)cc3)nc2c1`, for which the growth in test [1] is -6.9% (active); in [2], -71.5% (active); in test [3], -48.5% (active); in test [4], -81.5% (active); in test [5] it was -7.79% (active); in test [6], -63.3% (active). Also, the growth was -68.1% (active) in test [7]; -90.5% (active) in test [8]; -78% (active) in test [9]; -36.2% (active) in [10]; -79.2% (active) in [12]; 15.5% in test [13]. The growth is -66.1% (active) in [16], 0.946% (active) in test [14] and -84.4% (active) in [15].
With `CC/C=C\C[C@H]1C/C=C2/C(=O)C=C[C@H]2C/C=C\CCCC(=O)O1`, the growth in test [1] was 15%; in test [2] it was 75.1%; in test [3], 40.5%; in test [4], 36.6%; in test [5], 39.9%; in test [6], 23.3%. For the same compound, the growth in test [7] was 14.7%; in test [8] it was 47.1%; in test [9] it was 19.1%; in test [10], 29.8%; in [12], 38.6%; in test [13], 40.3%. Besides, the values for the growth in test [16], in test [14] and in test [15] were 10.4%, 36% and 6.07% (active), respectively.
With `Cc1cc(N2CCCCCC2)nc(NC2CCCC(Nc3ccnc4cc(Cl)ccc34)C2)n1` (stereo not drawn), the growth in test [1] was -70.7% (active); in test [2], -89% (active); in test [3] it was -88.5% (active); in test [4], -81% (active); in [5], -70% (active); in test [6], -85.1% (active). The growth was -92.1% (active) in test [7]; -78.9% (active) in test [8]; -86.5% (active) in test [9]; -87.4% (active) in test [10]; -78.7% (active) in test [12]; -54.5% (active) in test [13]. Besides, the growth in test [16] is -94.8% (active); in test [14], -88.1% (active); in [17], -84.3% (active); in test [15], -93.1% (active); in test [18], -83.5% (active).
Regarding `Cc1cc2c3ccccc3ccc2[n+]2ccccc12`, the growth was 86.9% in test [1]; -5.59% (active) in [2]; 81.6% in [3]; -24.6% (active) in test [5]; 22.6% in test [6]; 42.5% in [7]. Moreover, the growth in test [9] was 68.2%; in test [10], 105%; in test [11], 69%; in [12], 14.6%; in test [13], 4.52% (active); in test [19], -44.8% (active). Also, the growth was 59.8% in test [17], 74.4% in test [15] and 14.9% in [18].
For the compound `NC(N)=N/N=C(/c1ccccc1)c1ccc(F)cc1`, the growth was -19.7% (active) in [1]; 36.5% in test [2]; -18.9% (active) in test [3]; 14.2% in [5]; 3.89% (active) in [6]; -33.5% (active) in test [7]. The growth in [9] was -3.19% (active); in test [10], 10.3%; in [11], -1.2% (active); in test [12], 18%; in [13], 26.8%; in test [16], 4.79% (active). For the same compound, the growth in [19] was -18.7% (active); in test [17] it was 4.05% (active); in [15], 18.6%; in test [18] it was 35.1%.
Regarding `CC/C=C\C/C=C\C[C@H]1C/C=C2/C(=O)C=C[C@@H]2C/C=C\CCC(=O)O1`, the growth in [1] is 23.2%; in test [2] it was 29.6%; in test [3], 19.3%; in test [4], -71.3% (active); in [5], 21%; in test [6], 3.94% (active). Moreover, the growth in test [7] was -25.5% (active); in [8], -13.3% (active); in test [9], 7.48% (active); in [10], 0.621% (active); in test [11] it was -40.5% (active); in test [12] it was 64%. For the same compound, the figures for the growth in test [13], in test [14] and in [15] were 28%, 2.76% (active) and -59.7% (active), respectively.
For `COc1ccc(C(=O)/C=C/c2cccnc2Nc2cc(OC)c(OC)c(OC)c2)cc1`, the growth in test [1] is 31.9%; in test [2], 80.5%; in test [3], 49%; in [4], 12.9%; in test [5], 14.9%; in test [6], 27.4%. Further, the growth is 4.67% (active) in [7]; 35.8% in [8]; 42.7% in [9]; 18.1% in test [10]; 21.2% in [12]; 36.3% in test [13]. In addition, the growth in test [16] was 13%; in test [19], 43%; in test [17], 50%; in test [15], -26% (active); in test [18], 71.5%.
On to `CCOC(=O)C(C)(C#N)C1C=CCCC1` (stereo not drawn), for which the growth in [1] was 97.1%; in test [2], 102%; in test [3], 95.5%; in test [4], 98.8%; in [5], 93.8%; in test [6], 84.3%. Moreover, the growth is 91.8% in test [7]; 93.6% in [8]; 81.2% in test [9]; 91.3% in test [10]; 94.7% in test [11]; 78.3% in test [12]. Further, the growth is 87.9% in [13]; 94.2% in test [14]; 97.7% in test [17]; 96.1% in [15]; 96.2% in test [18].
`Cc1ccc(C(SCC(N)C(=O)O)(c2ccccc2)c2ccc(C)cc2)cc1` (stereo not drawn): the growth in test [1] was -43.8% (active); in test [2] it was 19.8%; in test [3], -12.7% (active); in [5] it was 20.5%; in test [6] it was 14.7%; in test [7], -5.21% (active). Besides, the growth was -34.4% (active) in [9]; 20.1% in test [10]; 1.66% (active) in test [11]; 16.8% in test [12]; 7.96% (active) in test [16]; 16.7% in test [19]. The figures for the growth in test [17], in test [15] and in test [18] were 13.6%, 41.7% and 30%, respectively.
With `COc1cc(/C=C/C(=O)c2cccnc2Nc2ccc(F)cc2)cc(OC)c1OC`, the growth in test [1] is 0.388% (active); in [2], 94.2%; in [3], 37.9%; in test [4] it was 22.6%; in test [5], 21.6%; in [6] it was 57.6%. Further, the growth in test [7] was 56.1%; in test [8], 31.9%; in test [9] it was 70%; in [10], 22.2%; in [11], 12.5%; in test [12], 22.4%. Further, the growth in test [13] is 61.6%; in test [19], 53.7%; in test [17], 49.9%; in [15] it was 8.97% (active); in test [18] it was 72.1%.
